The text below walks through data of PubChem BioAssay.

The nature of experiment [1]: compound effects on lung adenocarcinoma cell viability – A549, calcein-AM fluorescence, 48 h, basal, profiling panel (AID 1162). Further: test concentration not given here. Conditions: higher = more signal.
Experiment [2] can be described thus: compound effects on differentiated 3T3-L1 adipocyte viability – cell-based, 3T3-L1 adipocytes, calcein-AM fluorescence, 48 h, basal, profiling panel (AID 1163). Further: test concentration not given here. Conditions: 3T3-L1 adipocytes viability, higher = more signal.
The nature of experiment [3]: compound effects on hepatocellular carcinoma cell viability – HepG2, calcein-AM fluorescence, 48 h, basal, profiling panel (AID 1164). Further: test concentration not given here. Conditions: higher = more signal.
Experiment [4] in a line: compound effects on multiple myeloma cell viability – MM1S, calcein-AM fluorescence, 48 h, basal, profiling panel (AID 1165). Further: test concentration not given here. As to conditions: higher = more signal.
A short description of experiment [5]: calcein-AM signal in unstimulated myeloma cells – cell-based, calcein-AM fluorescence, 48 h, PK04 Diversity Set, profiling panel (AID 1166).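 Further: cells grown under basal conditions without added stimulus; test concentration not given here.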 Conditions: RPMI8226 myeloma viability, higher = more signal.
Experiment [6] in a line: JC-1 mitochondrial signal, unstimulated HepG2 cells – cell-based, JC-1 fluorescence, 24 h, 100 nL compound, profiling panel (AID 1167). Further: test concentration not given here. As to conditions: HepG2 mitochondrial potential, higher = more signal.
Experiment [7] in a line: JC-1 mitochondrial signal, unstimulated adipocytes – cell-based, JC-1 fluorescence, 3T3-L1 adipocytes, 24 h, 100 nL compound, profiling panel (AID 1168). Further: test concentration not given here. As to conditions: JC-1 mitochondrial fluorescence, higher = more signal, called active from +8 up or from −8 down.
Experiment [8] is described as follows: JC-1 mitochondrial signal, unstimulated myeloma cells – cell-based, JC-1 fluorescence, RPMI8226, 24 h, 100 nL compound, profiling panel (AID 1169). Further: test concentration not given here. Conditions: JC-1 mitochondrial potential fluorescence, higher = more signal.
The nature of experiment [9]: JC-1 mitochondrial signal, unstimulated MM1S myeloma – cell-based, JC-1 fluorescence, 24 h, 100 nL compound, profiling panel (AID 1170). Further: test concentration not given here. As to conditions: MM1S mitochondrial potential, higher = more signal.
Experiment [10] can be described thus: resazurin metabolic signal in A549 cells – cell-based, resazurin fluorescence, 24 h, PK04 Diversity Set, profiling panel (AID 1171). Further: test concentration not given here. As to conditions: A549 viability, higher = more signal, called active from +8 up or from −8 down.
A short description of experiment [11]: resazurin metabolic signal in HepG2 cells – cell-based, resazurin fluorescence, 24 h, PK04 Diversity Set, profiling panel (AID 1172). Further: test concentration not given here. As to conditions: HepG2 viability, higher = more signal. (The colour change of resazurin is a common sign of viable cells or microbes.)
The nature of experiment [12]: budding yeast growth changes without added modifier – OD600, strain BY4716, 24 h, basal condition, primary screen (AID 1173). Conditions: S. cerevisiae BY4716 growth, OD600, 24 h; higher = more signal, called active from +8 up or from −8 down.
Experiment [13] is described as follows: viability profiling in MM1S myeloma cells – cell-based, resazurin fluorescence, basal, 24 h, PK04 Diversity Set, profiling panel (AID 1174). Further: test concentration not given here. Conditions: higher = more signal, called active from +8 up or from −8 down.
Experiment [14] has as its target Dihydroorotate dehydrogenase (quinone), mitochondrial (Plasmodium falciparum (isolate 3D7)) (UniProt Q08210). Put plainly: inhibition of P. falciparum DHODH – biochemical, C-terminal His tag, absorbance 600 nm, primary screen (AID 1175).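 Further: recombinant parasite enzyme with a five histidine tag at its C terminus; test concentration not given here.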 Conditions: PfDHODH enzyme, DCIP absorbance 600 nm; higher = more signal, called active from +8 up or from −8 down.
The nature of experiment [15]: inhibition of PAO1 biofilm formation – strain PAO1, LB-PBS medium, absorbance 600 nm, primary screen (AID 1176). Further: test concentration not given here. As to conditions: P. aeruginosa PAO1 growth/biofilm, A600, 12 h; higher = more signal.
Experiment [16] is described as follows: growth modulation of vineyard yeast isolate – strain RM11-1a, OD600, basal, 24 h, primary screen (AID 1177).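 Further: cultures grown under basal conditions with no added stressor; test concentration not given here.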 Conditions: S. cerevisiae RM11-1a growth, OD600, 24 h; higher = more signal, called active from +8 up or from −8 down.
A short description of experiment [17]: growth of efflux-deficient E. coli DRC39 – strain DRC39, OD650, 24 h, E. coli filamentation inducers, primary screen (AID 1178).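 Further: growth measured as culture turbidity by optical density at 650 nm; test concentration not given here.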 As to conditions: E. coli DRC39 acrAB, higher = more signal, called active from +8 up or from −8 down.
Experiment [18] can be described thus: growth of efflux-deficient E. coli DRC39 – strain DRC39, OD650, 48 h, E. coli filamentation inducers, primary screen (AID 1179).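 Further: screen aims at cell division blockers that make cells filament.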 As to conditions: E. coli DRC39 delta-acrAB growth, higher = more signal, called active from +8 up or from −8 down.
Experiment [19] in a line: viability profiling in RPMI8226 myeloma cells – cell-based, resazurin fluorescence, basal, 24 h, PK04 Diversity Set, profiling panel (AID 1180).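 Further: RPMI8826 multiple myeloma cell line at 5000 cells per well; test concentration not given here.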 As to conditions: higher = more signal.
The target in experiment [20] is E3 ubiquitin-protein ligase XIAP (Homo sapiens) (UniProt P98170). Put plainly: small molecules binding XIAP protein – biophysical, small-molecule microarray, fluorescence 635 nm, primary screen (AID 1181).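 Further: score merges 667 nm emission and signal to noise over triplicate slides.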 Conditions: higher = more signal.
E3 ubiquitin-protein ligase XIAP (Homo sapiens), sequence (P98170 whole entry, looked up): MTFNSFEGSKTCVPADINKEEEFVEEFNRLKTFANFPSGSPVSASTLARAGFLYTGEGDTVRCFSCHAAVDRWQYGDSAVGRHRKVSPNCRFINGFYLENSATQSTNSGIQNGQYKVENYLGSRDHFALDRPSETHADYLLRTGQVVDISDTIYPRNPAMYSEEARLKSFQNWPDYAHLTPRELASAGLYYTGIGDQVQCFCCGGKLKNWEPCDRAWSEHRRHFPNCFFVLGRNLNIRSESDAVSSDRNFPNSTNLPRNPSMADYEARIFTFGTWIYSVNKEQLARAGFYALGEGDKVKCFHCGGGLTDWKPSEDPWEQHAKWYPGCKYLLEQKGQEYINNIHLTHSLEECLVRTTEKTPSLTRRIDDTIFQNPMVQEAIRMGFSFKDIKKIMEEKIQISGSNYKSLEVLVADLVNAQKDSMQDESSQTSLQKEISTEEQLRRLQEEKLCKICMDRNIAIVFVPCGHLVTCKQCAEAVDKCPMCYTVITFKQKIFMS

The source made the active and inactive calls. Unless noted, how the calls were made is not given here.

Dihydroorotate dehydrogenase (quinone), mitochondrial (Plasmodium falciparum (isolate 3D7)), sequence (Q08210 whole entry, looked up): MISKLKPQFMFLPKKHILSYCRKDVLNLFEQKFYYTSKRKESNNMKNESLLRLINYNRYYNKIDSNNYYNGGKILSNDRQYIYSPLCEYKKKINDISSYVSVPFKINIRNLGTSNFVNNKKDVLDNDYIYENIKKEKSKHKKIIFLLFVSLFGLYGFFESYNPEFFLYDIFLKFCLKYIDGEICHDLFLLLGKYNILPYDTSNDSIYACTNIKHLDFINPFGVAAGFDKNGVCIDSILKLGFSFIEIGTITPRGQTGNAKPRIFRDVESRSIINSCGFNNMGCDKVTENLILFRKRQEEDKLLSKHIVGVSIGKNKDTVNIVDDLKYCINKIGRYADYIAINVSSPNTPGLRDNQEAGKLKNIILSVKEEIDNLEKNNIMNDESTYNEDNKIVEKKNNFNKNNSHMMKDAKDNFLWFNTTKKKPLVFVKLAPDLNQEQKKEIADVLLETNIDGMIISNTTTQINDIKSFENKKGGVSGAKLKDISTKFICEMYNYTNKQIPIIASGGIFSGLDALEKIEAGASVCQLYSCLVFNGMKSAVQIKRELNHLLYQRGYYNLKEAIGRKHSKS

For the compound `CC(=O)n1cc(C(O)C2C=CC3C(=O)N(c4ccccc4)C(=O)C3N2Nc2ccc([N+](=O)[O-])cc2)c2ccccc21` (stereo not given), the z-score in experiment [1] was -0.456; in [2] it was -0.479; in experiment [3] it was -0.439; in experiment [4] it was -1.53; in [5], -0.315; in experiment [6] it was -1.75. In addition, the z-score in experiment [7] is -1.2 (inactive); in experiment [8], -0.412; in experiment [9] it was 0.0885; in [10] it was -0.375 (inactive); in [11], -0.768; in [12], -0.199 (inactive). The z-score is -1.15 (inactive) in [13]; 1.25 (inactive) in experiment [15]; 0.241 (inactive) in [16]; -1.34 (inactive) in experiment [17]; -0.885 (inactive) in [18]; -0.669 in experiment [19]. The composite z-score is 0.835 (inactive) in experiment [14] and -0.0391 in experiment [20].

For `COC(=O)C[C@H]1O[C@]2(C(=O)N(C)c3ccccc32)[C@@H](C)[C@@H]1[Si](C)(C)F`, the z-score is 0.0967 in experiment [1]; 0.587 in experiment [2]; 1.21 in experiment [3]; 0.0544 in [4]; -0.804 in [5]; 0.65 in [6]. In addition, the z-score in experiment [7] is -0.125 (inactive); in experiment [8], 0.452; in experiment [9], 0.632; in experiment [10] it was 2.22 (inactive); in [11], 0.951; in [12], -2.55 (inactive). Besides, the z-score in experiment [13] was 1.55 (inactive); in experiment [15] it was 0.908 (inactive); in experiment [16], -2.64 (inactive); in [17], 1.51 (inactive); in experiment [18], 0.847 (inactive); in experiment [19], 2.42. Also, the figures for the composite z-score in experiment [14] and in [20] were -1.49 (inactive) and 0.103, respectively.

With `O=C(NCCN1CCOCC1)[C@@H]1c2ccccc2C(=O)N(C2CCCCC2)[C@H]1c1ccc(CO)cc1`, the z-score in [1] was 1.37; in experiment [2], 1.19; in experiment [3], 2.16; in [4] it was -0.165; in experiment [5] it was -1.03; in [6], 3.08. For the same compound, the z-score in experiment [7] is -0.0789 (inactive); in experiment [8], 0.0842; in [9] it was 0.146; in [10] it was 1.17 (inactive); in [11] it was -0.0383; in [12], 0.211 (inactive). Further, the z-score in [13] was 0.528 (inactive); in experiment [15], -0.177 (inactive); in [16] it was 0.0492 (inactive); in [17], -0.424 (inactive); in [18], -0.783 (inactive); in [19] it was 0.872. The composite z-score in experiment [14] is -0.146 (inactive); in experiment [20], -0.165.

As to `C=CC(=C)[C@H]1Oc2ccccc2S(=O)(=O)N2CCC[C@@H]12`, the z-score in experiment [1] was 0.159; in [2], 0.0997; in [3], -1.23; in experiment [4] it was -0.391; in [5] it was -1.64; in [6], -0.708. The z-score in experiment [7] was -0.0333 (inactive); in experiment [8], -0.295; in experiment [9], 0.941; in [10], 0.0255 (inactive); in experiment [11], -0.702; in experiment [12], -3 (inactive). The z-score in [13] was -0.205 (inactive); in experiment [15], -0.389 (inactive); in [16] it was -0.377 (inactive); in experiment [17] it was -0.553 (inactive); in experiment [18], -0.84 (inactive); in [19], -0.973. The composite z-score in [14] was 0.742 (inactive); in [20], -0.02.

As to `C=C[C@H](CO[Si](CC)(CC)CC)N(Cc1ccc(OC(C)=O)c(OC)c1)S(=O)(=O)c1ccc(Br)cc1`, the z-score was -0.217 in experiment [1]; 0.327 in experiment [2]; -4.67 in experiment [3]; -3.23 in experiment [4]; -4.32 in [5]; -1.25 in [6]. The z-score in experiment [7] is 1.07 (inactive); in experiment [8] it was -1.1; in [9], -1.84; in experiment [10] it was -0.18 (inactive); in [11], -0.423; in experiment [12], -0.128 (inactive). Further, the z-score in experiment [13] is -0.649 (inactive); in [15], -0.649 (inactive); in experiment [16], 0.292 (inactive); in experiment [17], 0.93 (inactive); in experiment [18], 1.67 (inactive); in experiment [19] it was -3.37. The composite z-score is -1.38 (inactive) in [14] and 0.0487 in experiment [20].
